Experimental data published in the supplement of paper PMC11732987, “Enantioselective OTUD7B fragment discovery through chemoproteomics screening and high-throughput optimisation” (Communications Chemistry, 2025).

Columns and labels:
Experiment in all cases: log2 ratio of Biotin-Ahx-Ub-VS probe labelling (fragment/DMSO); higher = less target engagement (more negative = stronger competition), active = hit call of the paper (q ≤ 0.05, log2 ratio ≤ -1)
Details in all cases: compound concentration: 200 uM; treatment time: 3 h
[1] = target: T1, USP42 (UniProt Q9H9J4)
T1 sequence (whole entry): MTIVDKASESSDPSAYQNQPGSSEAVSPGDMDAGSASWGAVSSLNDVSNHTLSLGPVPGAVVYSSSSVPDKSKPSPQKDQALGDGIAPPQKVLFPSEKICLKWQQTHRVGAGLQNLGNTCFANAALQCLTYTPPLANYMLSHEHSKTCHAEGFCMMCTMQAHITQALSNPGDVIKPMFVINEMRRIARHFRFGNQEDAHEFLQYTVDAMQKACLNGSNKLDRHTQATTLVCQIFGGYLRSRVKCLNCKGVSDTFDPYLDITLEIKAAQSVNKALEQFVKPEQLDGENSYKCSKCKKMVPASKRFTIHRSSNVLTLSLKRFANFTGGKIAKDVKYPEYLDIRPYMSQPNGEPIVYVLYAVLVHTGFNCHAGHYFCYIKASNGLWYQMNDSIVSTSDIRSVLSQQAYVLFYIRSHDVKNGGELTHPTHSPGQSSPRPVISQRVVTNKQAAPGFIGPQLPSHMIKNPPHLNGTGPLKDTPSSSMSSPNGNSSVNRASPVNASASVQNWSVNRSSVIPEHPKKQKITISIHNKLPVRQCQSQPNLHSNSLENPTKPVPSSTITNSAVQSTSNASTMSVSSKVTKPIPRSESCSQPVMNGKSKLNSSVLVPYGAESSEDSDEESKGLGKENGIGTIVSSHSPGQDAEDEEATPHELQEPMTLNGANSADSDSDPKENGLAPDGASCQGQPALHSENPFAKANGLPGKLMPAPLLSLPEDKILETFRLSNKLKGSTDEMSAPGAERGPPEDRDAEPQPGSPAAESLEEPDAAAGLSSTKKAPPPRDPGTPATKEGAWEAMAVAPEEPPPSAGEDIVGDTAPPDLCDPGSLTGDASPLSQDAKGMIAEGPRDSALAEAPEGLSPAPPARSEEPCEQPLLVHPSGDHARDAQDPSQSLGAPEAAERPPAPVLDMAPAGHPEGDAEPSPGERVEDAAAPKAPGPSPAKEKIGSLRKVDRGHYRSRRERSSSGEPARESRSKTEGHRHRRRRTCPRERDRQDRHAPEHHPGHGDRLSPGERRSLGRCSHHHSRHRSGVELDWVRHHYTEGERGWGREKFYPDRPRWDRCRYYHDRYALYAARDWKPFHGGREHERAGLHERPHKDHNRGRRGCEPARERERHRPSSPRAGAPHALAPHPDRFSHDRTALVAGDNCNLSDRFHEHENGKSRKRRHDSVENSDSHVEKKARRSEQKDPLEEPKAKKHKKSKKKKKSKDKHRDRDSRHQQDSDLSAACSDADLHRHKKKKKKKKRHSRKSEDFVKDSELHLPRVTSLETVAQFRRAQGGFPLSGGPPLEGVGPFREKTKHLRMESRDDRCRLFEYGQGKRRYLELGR
Summary of the method: (§1)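 The table lists average log2 ratios of fragment over vehicle, from an unpaired t-test on global-median-normalised Spectronaut label-free quantities. Proteins with ≥2 unique peptides were used. Samples were HEK293T lysate (495 µg) treated in triplicate with fragment at 200 µM or vehicle for 3 h, then with Biotin-Ahx-Ub-VS (0.5 µM final) for 1 h, with labelled DUBs NeutrAvidin-enriched and run by diaPASEF LC-MS/MS.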

[2] = target: USP46 (UniProt P62068)
Summary of the method: as §1

[3] = target: T2, USP47 (UniProt Q96K76)
T2 sequence (whole entry): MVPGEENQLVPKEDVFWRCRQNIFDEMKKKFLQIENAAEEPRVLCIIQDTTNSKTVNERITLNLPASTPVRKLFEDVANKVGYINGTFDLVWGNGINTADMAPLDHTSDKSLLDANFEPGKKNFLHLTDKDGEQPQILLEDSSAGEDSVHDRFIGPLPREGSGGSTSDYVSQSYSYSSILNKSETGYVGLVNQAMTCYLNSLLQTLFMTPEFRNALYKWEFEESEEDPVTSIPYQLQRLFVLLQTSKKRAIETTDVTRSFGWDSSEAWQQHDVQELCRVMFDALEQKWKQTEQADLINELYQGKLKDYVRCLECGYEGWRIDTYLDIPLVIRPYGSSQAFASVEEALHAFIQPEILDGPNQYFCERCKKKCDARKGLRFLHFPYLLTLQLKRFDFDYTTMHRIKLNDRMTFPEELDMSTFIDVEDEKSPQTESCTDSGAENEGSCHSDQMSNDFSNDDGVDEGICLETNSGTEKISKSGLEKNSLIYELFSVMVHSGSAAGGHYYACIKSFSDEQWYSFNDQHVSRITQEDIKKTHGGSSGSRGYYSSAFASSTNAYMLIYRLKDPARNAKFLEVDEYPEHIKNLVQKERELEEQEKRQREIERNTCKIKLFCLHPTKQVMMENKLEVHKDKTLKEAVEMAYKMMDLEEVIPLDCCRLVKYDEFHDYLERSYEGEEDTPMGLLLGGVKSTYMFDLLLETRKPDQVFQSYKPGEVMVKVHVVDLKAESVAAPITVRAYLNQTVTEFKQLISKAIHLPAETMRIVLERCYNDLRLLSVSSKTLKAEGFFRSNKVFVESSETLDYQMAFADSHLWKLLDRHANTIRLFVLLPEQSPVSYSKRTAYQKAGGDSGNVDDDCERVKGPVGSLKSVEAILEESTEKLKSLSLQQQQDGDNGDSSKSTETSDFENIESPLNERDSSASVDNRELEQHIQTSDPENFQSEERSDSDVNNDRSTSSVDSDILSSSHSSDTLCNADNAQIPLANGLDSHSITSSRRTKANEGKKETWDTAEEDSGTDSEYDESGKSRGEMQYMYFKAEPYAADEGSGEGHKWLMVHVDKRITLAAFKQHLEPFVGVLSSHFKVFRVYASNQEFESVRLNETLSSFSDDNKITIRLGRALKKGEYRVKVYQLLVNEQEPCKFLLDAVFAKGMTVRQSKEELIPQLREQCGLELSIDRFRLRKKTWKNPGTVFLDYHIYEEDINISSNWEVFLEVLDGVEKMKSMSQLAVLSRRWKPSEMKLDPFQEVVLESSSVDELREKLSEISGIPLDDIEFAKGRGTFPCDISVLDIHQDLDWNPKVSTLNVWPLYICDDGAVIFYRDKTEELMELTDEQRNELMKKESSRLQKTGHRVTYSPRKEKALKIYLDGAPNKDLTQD
Summary of the method: as §1

[4] = target: T3, USP48 (UniProt Q86UV5)
T3 sequence (whole entry): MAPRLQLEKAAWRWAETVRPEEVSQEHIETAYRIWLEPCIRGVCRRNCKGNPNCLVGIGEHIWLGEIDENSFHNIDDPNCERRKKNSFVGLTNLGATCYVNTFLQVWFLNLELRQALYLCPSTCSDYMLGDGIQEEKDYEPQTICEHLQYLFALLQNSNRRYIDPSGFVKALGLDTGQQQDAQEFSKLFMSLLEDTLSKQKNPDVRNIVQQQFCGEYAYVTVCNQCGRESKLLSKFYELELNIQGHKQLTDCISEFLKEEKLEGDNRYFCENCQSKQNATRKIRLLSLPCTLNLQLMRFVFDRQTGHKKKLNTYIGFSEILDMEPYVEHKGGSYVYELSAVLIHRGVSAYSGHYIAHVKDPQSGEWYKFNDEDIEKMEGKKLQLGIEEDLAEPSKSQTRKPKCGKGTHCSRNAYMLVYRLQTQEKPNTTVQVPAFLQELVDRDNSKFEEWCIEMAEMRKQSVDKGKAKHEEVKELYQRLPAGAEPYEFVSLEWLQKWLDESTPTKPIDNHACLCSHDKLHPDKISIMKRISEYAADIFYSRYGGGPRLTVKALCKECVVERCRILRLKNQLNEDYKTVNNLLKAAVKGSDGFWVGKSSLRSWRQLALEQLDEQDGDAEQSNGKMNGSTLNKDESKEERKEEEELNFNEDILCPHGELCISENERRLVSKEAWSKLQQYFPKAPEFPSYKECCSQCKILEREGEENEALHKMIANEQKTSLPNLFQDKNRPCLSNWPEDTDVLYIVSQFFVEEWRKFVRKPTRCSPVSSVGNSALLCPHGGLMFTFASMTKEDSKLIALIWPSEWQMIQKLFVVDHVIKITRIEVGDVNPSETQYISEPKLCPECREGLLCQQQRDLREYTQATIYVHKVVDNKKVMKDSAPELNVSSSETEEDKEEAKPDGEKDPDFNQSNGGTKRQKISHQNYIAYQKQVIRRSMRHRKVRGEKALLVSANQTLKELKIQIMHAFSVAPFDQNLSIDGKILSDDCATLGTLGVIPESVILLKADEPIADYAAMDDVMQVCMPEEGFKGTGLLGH
Summary of the method: as §1

[5] = target: T4, USP5 (UniProt P45974)
T4 sequence (whole entry): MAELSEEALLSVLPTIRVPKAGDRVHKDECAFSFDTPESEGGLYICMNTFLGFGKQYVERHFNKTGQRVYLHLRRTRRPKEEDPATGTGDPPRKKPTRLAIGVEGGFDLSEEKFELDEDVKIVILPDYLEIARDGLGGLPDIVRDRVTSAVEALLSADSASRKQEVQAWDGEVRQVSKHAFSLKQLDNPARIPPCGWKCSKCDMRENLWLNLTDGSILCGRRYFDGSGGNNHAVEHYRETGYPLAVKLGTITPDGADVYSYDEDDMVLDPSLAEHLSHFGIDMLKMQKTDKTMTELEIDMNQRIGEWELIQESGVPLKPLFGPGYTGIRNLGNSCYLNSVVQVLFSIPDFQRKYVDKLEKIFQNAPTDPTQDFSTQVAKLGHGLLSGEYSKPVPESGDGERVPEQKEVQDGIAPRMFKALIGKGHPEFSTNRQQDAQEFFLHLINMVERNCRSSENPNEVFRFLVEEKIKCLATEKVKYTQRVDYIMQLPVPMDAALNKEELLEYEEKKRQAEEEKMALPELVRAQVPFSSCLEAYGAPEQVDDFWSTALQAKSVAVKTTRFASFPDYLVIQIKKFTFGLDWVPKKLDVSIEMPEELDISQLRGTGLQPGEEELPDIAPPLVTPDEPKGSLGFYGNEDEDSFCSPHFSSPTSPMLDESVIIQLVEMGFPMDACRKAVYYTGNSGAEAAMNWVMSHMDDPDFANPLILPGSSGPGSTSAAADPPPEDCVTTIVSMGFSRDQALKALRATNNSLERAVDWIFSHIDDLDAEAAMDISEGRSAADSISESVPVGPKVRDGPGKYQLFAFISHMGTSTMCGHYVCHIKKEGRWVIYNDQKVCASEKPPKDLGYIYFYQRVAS
Summary of the method: as §1

[6] = target: USP54 (UniProt Q70EL1)
Summary of the method: as §1

[7] = target: USP7 (UniProt Q93009)
Summary of the method: as §1

[8] = target: T5, USP8 (UniProt P40818)
T5 sequence (whole entry): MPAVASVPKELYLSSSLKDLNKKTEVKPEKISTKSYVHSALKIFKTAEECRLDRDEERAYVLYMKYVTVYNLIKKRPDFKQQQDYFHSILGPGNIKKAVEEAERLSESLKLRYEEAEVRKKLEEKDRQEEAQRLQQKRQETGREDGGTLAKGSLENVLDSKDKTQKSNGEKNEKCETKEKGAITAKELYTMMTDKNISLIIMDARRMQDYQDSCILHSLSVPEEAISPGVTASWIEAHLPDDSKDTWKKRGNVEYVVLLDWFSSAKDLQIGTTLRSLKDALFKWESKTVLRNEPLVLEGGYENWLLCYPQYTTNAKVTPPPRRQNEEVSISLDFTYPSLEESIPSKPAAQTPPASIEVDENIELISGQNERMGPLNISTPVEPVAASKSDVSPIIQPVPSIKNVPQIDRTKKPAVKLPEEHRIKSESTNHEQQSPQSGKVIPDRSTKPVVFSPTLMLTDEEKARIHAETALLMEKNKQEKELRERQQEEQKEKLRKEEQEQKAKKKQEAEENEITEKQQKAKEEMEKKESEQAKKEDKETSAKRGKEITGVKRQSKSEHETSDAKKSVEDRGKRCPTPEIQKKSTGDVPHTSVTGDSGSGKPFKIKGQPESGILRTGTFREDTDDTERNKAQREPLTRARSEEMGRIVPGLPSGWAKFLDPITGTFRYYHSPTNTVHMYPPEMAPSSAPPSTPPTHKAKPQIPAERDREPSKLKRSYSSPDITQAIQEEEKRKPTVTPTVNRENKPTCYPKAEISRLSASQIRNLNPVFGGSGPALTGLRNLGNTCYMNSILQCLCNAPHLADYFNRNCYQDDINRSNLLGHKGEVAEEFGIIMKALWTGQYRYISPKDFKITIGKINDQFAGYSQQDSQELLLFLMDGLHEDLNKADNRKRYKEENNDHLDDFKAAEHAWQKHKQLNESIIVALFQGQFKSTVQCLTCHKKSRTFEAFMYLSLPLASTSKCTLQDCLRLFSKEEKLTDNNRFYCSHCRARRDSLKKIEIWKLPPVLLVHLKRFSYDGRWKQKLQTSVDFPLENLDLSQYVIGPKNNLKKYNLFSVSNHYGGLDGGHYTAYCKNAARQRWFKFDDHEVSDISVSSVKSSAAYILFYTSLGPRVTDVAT
Summary of the method: as §1

[9] = target: USP9X (UniProt Q93008)
Summary of the method: as §1

[10] = target: UniProt O00487
Summary of the method: as §1

Measured: log2 ratio of Biotin-Ahx-Ub-VS probe labelling

Sequence of USP7 (Q93009 whole entry, looked up): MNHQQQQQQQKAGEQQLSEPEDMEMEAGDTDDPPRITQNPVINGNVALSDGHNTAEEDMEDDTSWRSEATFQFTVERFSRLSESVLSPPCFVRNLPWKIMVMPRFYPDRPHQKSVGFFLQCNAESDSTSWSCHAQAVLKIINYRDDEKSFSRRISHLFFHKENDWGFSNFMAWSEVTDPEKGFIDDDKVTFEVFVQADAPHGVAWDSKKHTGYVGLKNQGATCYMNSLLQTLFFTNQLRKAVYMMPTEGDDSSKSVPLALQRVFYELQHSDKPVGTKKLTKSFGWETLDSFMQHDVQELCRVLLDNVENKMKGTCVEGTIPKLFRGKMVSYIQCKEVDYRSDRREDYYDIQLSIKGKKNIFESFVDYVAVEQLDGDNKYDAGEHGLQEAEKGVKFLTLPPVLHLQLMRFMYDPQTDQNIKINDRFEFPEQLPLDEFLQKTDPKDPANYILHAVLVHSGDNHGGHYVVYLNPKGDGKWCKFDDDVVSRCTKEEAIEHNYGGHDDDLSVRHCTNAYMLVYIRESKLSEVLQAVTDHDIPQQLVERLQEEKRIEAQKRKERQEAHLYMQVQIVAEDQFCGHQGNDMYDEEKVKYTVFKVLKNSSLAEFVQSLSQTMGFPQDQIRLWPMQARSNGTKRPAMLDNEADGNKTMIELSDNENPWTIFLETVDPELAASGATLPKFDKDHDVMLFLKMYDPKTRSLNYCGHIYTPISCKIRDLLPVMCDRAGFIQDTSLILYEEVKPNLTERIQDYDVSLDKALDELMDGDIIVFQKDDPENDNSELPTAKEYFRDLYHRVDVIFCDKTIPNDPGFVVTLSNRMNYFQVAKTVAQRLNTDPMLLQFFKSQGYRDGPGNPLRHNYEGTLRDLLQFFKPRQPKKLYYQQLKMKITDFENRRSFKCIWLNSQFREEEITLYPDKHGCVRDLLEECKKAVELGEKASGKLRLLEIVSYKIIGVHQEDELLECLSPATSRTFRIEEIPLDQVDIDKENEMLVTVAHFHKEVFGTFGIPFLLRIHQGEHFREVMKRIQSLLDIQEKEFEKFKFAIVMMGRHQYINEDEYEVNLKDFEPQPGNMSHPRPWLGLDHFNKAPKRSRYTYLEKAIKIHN
Sequence of UniProt O00487 (O00487 whole entry): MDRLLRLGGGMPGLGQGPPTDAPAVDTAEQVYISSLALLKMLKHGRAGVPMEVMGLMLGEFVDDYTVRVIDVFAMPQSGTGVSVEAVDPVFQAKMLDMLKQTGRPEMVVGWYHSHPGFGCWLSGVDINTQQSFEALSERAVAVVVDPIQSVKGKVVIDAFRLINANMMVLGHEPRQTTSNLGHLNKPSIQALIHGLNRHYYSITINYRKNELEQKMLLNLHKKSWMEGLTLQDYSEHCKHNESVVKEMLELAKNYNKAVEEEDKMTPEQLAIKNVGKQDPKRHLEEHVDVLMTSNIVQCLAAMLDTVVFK
Sequence of USP46 (P62068 whole entry): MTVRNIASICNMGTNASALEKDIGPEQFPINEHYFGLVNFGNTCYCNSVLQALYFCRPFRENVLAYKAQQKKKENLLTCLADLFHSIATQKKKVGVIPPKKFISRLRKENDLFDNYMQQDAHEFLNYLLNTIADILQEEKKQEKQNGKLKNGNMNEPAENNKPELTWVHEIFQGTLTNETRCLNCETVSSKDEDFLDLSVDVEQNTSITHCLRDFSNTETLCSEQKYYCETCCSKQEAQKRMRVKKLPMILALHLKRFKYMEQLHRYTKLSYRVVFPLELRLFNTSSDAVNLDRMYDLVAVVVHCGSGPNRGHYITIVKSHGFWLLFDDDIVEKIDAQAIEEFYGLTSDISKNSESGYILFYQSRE
Sequence of USP54 (Q70EL1 whole entry): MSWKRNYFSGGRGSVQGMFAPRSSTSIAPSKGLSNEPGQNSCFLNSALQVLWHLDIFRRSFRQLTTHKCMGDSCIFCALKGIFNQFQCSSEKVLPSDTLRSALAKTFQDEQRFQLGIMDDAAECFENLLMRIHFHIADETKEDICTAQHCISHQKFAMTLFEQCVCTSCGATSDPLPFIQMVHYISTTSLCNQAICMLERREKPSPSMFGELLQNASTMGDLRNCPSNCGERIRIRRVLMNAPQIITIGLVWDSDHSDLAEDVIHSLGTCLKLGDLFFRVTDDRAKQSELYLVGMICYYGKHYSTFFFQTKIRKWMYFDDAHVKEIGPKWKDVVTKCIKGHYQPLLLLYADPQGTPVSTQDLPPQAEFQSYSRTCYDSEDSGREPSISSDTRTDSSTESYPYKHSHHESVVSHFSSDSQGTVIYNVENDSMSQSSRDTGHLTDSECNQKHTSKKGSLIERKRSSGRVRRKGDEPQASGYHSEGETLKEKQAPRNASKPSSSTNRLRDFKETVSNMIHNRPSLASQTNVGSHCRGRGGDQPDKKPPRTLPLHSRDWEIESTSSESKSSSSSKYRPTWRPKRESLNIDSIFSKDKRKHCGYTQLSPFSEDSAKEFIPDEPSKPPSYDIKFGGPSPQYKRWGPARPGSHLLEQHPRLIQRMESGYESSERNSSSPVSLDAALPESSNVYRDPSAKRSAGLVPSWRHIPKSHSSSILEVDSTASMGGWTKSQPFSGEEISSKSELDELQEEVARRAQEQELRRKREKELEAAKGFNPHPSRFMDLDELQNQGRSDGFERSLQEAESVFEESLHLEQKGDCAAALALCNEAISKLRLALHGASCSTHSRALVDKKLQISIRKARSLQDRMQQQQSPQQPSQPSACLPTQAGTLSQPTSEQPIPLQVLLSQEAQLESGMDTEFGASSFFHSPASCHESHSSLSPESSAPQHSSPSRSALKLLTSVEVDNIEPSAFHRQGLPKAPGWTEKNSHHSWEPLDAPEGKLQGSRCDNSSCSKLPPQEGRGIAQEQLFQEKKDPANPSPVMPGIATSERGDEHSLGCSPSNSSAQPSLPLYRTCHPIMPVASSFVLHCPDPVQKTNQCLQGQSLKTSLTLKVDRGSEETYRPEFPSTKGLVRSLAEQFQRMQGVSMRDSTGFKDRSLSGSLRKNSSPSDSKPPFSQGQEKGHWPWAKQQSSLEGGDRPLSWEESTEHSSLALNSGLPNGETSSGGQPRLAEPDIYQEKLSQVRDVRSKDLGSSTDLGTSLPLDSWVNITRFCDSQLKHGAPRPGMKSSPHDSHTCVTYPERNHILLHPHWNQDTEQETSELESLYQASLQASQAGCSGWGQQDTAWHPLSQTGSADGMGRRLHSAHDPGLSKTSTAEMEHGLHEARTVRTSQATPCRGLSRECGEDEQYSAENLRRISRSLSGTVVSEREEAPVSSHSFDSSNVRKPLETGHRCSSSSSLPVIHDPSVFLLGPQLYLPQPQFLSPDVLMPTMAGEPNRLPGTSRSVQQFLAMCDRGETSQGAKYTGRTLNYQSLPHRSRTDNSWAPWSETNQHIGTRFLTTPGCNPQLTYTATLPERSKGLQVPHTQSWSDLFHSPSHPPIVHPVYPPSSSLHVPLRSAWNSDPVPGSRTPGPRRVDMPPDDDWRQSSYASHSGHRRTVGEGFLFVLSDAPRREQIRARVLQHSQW

Cl.Cn1ncc2c1CC(NC(=O)CCl)CC2 (stereo not given)
inactive: [1] 0.421 | [2] 0.116 | [3] 0.118 | [4] 0.191 | [5] 0.0298 | [6] -0.146 | [7] -0.063 | [8] -0.0427 | [9] -0.0203 | [10] -0.0601
